Here are results for 2 compounds from PubChem BioAssay AID1159574 (Broad Institute, 2015).

The experiment can be described thus: antimalarial activity against Dd2 parasites – SYBR Green fluorescence, erythrocytes, dry powder, set 2, dose response (AID 1159574).

Potency and affinity values are given separately. Active and inactive are the calls of the source.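 The calls were made as follows: active = growth inhibitors whose fitted half-maximal dose is no more than twice the top valid dose; inconclusive = flat curve with 30 to 70% inhibition, or unreliable fit; inactive = the rest.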

For the compound `O=C(c1ccccc1F)N1CC(=O)N2[C@@H](CO)[C@@H](c3ccc(-c4cccnc4)cc3)[C@@H]2C1`, the compound was classed as inactive.

Take `O=C(c1ccccc1F)N1CC(=O)N2[C@@H](CO)[C@H](c3ccc(-c4cccnc4)cc3)[C@@H]2C1`: the outcome was inactive.
